Results reported in PubChem BioAssay (EPA / NIEHS).
Records with an inconclusive call do not appear. The source made the active and inactive calls. The calls were made as follows: active = hit-call score of the fitted dose curve at least 0.9, where 1 is the maximum; inconclusive = response in the unintended direction; inactive = score below 0.9.

These molecules were tested against Androgen receptor (Homo sapiens) (UniProt P10275) (assay: ATG_AR_TRANS: Attagene TRANS-FACTORIAL HepG2 Assay for human Androgen Receptor (AR) (AID 2282973)). Conditions: HepG2 Attagene TRANS-FACTORIAL AR reporter transcription.
Outline: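 HepG2 cells transiently transfected with AR-Gal4 chimera and GAL4-UAS reporter units; chemical exposure 24 h. Reporter mRNA quantified by RT-PCR with fluorescent labelling and capillary electrophoresis; gain-of-signal fitted against DMSO.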

Androgen receptor (Homo sapiens), sequence (P10275 whole entry, looked up, the tested form may be a part): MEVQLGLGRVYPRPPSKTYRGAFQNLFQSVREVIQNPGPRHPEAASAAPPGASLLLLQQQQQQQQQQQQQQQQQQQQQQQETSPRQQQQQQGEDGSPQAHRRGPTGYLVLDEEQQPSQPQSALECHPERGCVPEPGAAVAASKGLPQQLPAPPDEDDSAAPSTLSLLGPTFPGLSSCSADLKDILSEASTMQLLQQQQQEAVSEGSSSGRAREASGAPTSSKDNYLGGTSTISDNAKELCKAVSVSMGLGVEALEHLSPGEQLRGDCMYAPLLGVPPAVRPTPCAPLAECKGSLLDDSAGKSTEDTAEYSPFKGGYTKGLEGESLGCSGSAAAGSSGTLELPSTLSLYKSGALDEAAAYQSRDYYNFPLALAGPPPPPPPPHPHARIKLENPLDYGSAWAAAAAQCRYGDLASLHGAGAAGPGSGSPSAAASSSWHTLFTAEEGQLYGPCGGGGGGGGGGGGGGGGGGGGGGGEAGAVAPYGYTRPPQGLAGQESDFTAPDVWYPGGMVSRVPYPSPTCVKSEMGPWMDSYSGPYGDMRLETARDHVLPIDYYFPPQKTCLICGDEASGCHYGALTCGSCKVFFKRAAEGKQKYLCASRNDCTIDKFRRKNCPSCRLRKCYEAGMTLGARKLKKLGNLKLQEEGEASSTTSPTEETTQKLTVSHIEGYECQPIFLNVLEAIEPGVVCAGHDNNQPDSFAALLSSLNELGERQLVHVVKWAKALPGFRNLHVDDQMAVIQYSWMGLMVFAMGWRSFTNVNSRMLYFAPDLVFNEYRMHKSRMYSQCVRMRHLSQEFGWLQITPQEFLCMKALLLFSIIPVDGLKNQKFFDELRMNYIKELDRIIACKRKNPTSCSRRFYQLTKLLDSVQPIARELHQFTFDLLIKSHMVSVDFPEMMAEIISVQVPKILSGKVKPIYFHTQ

Row | SMILES | outcome
1 | NC(=O)OCC(COC(N)=O)c1ccccc1 | inactive
2 | CC(Oc1cc(Cl)ccc1Cl)C(=O)O (stereo unspecified) | inactive
3 | CCCCC[Si](OCC)(OCC)OCC | inactive
4 | FC1(F)C=CC(F)(F)C1(F)F | inactive
5 | Cc1cc(=O)n(-c2ccccc2)n1C | inactive
6 | Cc1cccc(C(=O)O)c1 | inactive
7 | CCCC(=O)c1cc(O)c(O)cc1O | inactive
8 | O=C1CCCCCCCCCCCC(=O)OCCO1 | inactive
9 | CC(C)(C)c1ccc(OC2CCCCC2O)cc1 (stereo unspecified) | inactive
10 | c1ccc2c(c1)c1cccc3ccc4cccc2c4c31 | inactive
11 | CC1CCC(CO)CC1 (stereo unspecified) | inactive
12 | Cc1ccc(C)c(OCCCC(C)(C)C(=O)O)c1 | inactive
13 | CCCCCCCC1CCCC1=O (stereo unspecified) | inactive
14 | CSc1nnc(C(C)(C)C)c(=O)[nH]1 | inactive
15 | COCC(C)N (stereo unspecified) | inactive
16 | Cc1ccc(N(C)C)cc1 | inactive
17 | OCC1CCC(CO)CC1 (stereo unspecified) | inactive
18 | O=C(CC(=O)C(F)(F)C(F)(F)F)C(F)(F)F | inactive
19 | COC(=O)c1ccc([N+](=O)[O-])cc1 | inactive
20 | N[C@H]1C(O)O[C@H](CO)[C@H](O)[C@@H]1O (stereo partly specified) | inactive
21 | Cc1cc(F)ccc1-c1cc(N2CC[C@@H](O)[C@H]2CO)ncc1N(C)C(=O)C(C)(C)c1cc(C(F)(F)F)cc(C(F)(F)F)c1 | inactive
22 | Cc1cc(C)c(S(=O)(=O)O)cc1N=Nc1cc(S(=O)(=O)O)c2ccccc2c1O | inactive
23 | O=CN1CCOCC1 | inactive
24 | O=C(NO)c1ccccc1 | inactive
25 | CCCCCCCCCCCCCC(=O)OCC(O)CO (stereo unspecified) | inactive
26 | CCCCC[C@H](O)CC(=O)CCc1ccc(O)c(OC)c1 | inactive
